# 697 NFkB inh: inhibitors of PMA/ionomycin-induced NF-kB reporter, 697 cells, primary screen, B-cell NF-kB inhibitor project, cell-based, luminescence, uHTS; inhibition, % at 4 µM; AID 435022, 2010; 0.33% of 330,000 active; 697 B-cell NF-kB luciferase reporter, 16 h; in the data active = inhibition above about 35%
# KLF5 inh: KLF5 expression inhibitors, primary screen, DLD-1 cells, luminescence; DLD-1 KLF5 promoter-luciferase reporter; AID 1700, 2009; 0.23% of 290,000 active; inhibition, % at 5 µM;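 active = inhibition above a per-plate limit of that plate's mean compound inhibition plus 3 SD, cut at about 60% in these data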;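 note: higher means less KLF5 promoter-driven luciferase light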
# aSyn UTR inh: MLPCN primary screen, SNCA 5' untranslated region; alpha-synuclein 5'UTR reporter, inhibitor activity; inhibition, % (tested at 7.5 µM); 0.82% of 300,000 active; AID 1813, 2009; in the data active = inhibition above about 60%;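 note: H4 neuroglioblastoma cells stably carrying SNCA 5'UTR luciferase fusion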
# Mdm2-MdmX inh: inhibitors of human Mdm2-MdmX association, primary screen, cell-based, luminescence, split luciferase, SaOS-2, uHTS; Protein Mdm4 (Homo sapiens) + E3 ubiquitin-protein ligase Mdm2 (Homo sapiens), …; inhibition, % at 8 µM; AID 485346, 2010; 3% of 330,000 active; SaOS-2 split-luciferase Mdm2/MdmX complementation;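 active = inhibition of at least 50% at 8 µM in the primary screen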
# Target sequence (O15151 whole entry, looked up): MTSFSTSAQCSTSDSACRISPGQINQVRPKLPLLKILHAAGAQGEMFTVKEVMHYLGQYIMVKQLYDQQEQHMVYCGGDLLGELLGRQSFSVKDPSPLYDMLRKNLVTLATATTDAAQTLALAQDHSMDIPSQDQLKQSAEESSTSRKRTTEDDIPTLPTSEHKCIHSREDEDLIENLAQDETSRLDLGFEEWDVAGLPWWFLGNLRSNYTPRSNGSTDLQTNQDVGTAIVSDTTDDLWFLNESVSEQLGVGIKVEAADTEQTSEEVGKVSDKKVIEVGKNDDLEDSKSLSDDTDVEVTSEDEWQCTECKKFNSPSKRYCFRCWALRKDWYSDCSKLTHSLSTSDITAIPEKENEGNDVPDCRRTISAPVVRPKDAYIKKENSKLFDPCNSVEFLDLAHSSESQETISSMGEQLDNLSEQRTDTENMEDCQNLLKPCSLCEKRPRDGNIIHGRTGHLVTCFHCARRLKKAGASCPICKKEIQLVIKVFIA
# Target sequence (Q00987 whole entry, looked up): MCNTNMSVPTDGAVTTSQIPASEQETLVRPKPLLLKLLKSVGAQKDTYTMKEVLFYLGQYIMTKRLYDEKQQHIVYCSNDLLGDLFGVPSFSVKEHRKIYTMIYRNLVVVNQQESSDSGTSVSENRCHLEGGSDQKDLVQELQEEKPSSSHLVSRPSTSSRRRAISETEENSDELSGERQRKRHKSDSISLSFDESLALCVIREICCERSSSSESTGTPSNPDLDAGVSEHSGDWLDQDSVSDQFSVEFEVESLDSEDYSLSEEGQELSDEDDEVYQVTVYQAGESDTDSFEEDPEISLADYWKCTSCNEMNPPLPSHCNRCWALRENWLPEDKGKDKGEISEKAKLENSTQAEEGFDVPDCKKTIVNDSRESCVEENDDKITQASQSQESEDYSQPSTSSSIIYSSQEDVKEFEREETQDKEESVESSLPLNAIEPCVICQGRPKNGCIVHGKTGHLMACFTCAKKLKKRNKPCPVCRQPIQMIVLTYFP
# Gli-Sufu antag: Gli-Sufu pathway antagonists, primary screen, luciferase luminescence, Sufu-KO-LIGHT cells, uHTS; Sufu-KO-LIGHT fibroblasts, Gli luciferase reporter luminescence; inhibition, % at 5 µM; 0.74% of 340,000 active; AID 588413, 2011;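 active = inhibition above about 55%, limit read from the data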
# Jurkat NFkB inh: inhibitors of induced NF-kB luciferase reporter, primary screen, TCR NF-kB activation inhibitor project, cell-based, luminescence, uHTS. Jurkat, PMA/ionomycin-induced NF-kB luciferase reporter. 0.53% of 330,000 active. inhibition, % at 4 µM; in the data active = inhibition above about 50%
# KLF5 inh confirm: KLF5 expression inhibitors, confirmation, DLD-1 cells, luminescence | DLD-1 KLF5 promoter firefly luciferase reporter | 79% of 610 active | AID 1834, 2009 | inhibition, % at 4 µM | shares compounds with KLF5 inh;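 active = inhibition above a set limit taken from the earlier primary screen, cut at about 63% in these data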
# IEC-6 tox: cytotoxicity in rat IEC-6 cells, cytotoxicity control for KLF5 inhibitor project, cell-based, luminescence, triplicate; shares compounds with KLF5 inh; IEC-6 rat intestinal cells, viability luminescence; inhibition, % at 4 µM; 56% of 610 active; AID 1905, 2009; in the data active = inhibition above about 23%;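 note: cells exposed to compounds for 48 hours before viability read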
# Jurkat NFkB conf: PMA/ionomycin-induced NF-kB reporter inhibitors, Jurkat retest, confirmation, T-cell NF-kB inhibitor project, cell-based, luminescence, single concentration; inhibition, % at 4 µM; AID 435020, 2010; Jurkat NF-kB luciferase, 16 h; 27% of 2,700 active; shares compounds with Jurkat NFkB inh;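 active = inhibition reaching about 45% at 4 µM in either replicate, limit read from the data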
# 697 NFkB conf: PMA/ionomycin-induced NF-kB reporter inhibitors, 697 retest, confirmation, B-cell NF-kB inhibitor project, cell-based, luminescence, single concentration. shares compounds with 697 NFkB inh. 697 B-cell NF-kB luciferase, 16 h. inhibition, % at 4 µM. 35% of 2,000 active. AID 449746, 2010; in the data active = inhibition mostly above about 28%, no sharp cut-off; inactive = mostly below about 22%
# Mdm2-MdmX conf: Mdm2-MdmX complex disruptors, retested hits, confirmation, luminescence, single concentration | shares compounds with Mdm2-MdmX inh | Mdm2-MdmX binding, luminescent assay | inhibition, % at 8 µM | 55% of 10,000 active | AID 489028, 2010; in the data active = inhibition above about 40%
# FLuc counter: full-length luciferase signal inhibition, confirmation, counter-screen for Mdm2/MdmX interaction inhibitor project, cell-based, single concentration, SaOS-2 | 77% of 6,200 active | inhibition, % at 8 µM | AID 504607, 2011 | shares compounds with Mdm2-MdmX inh | SaOS-2 full-length luciferase counterscreen, luminescence;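 active = mean inhibition at 8 µM reaching about 37%, which flags the compound as non-specific, limit read from the data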;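 note: p53-null SaOS-2 cells with luciferase driven by a doxycycline-inducible promoter; compound on cells about two nights before reading with doxycycline added after day one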
# A number is an active result; n = inactive; x = no result given. Only some compounds are listed: those with a hit (about 4.1% of all), similar ones and a draw of the others.
SMILES,697 NFkB inh,KLF5 inh,aSyn UTR inh,Mdm2-MdmX inh,Gli-Sufu antag,Jurkat NFkB inh,KLF5 inh confirm,IEC-6 tox,Jurkat NFkB conf,Mdm2-MdmX conf,FLuc counter,others
CC1=Nc2cc(C(=O)NCCCOC(C)C)ccc2Sc2ccc(C)cc21,n,74,77,63,n,64,85,59,n,52,81,
COc1ccccc1C(NC(C)=O)c1cc(Cl)c2cccnc2c1O (stereo not given),n,73,67,67,n,n,71,81,x,61,n,
C=C(C)COc1ccc(-c2n[nH]c(C)c2-c2ccc(OC)c(OC)c2)c(O)c1,n,63,n,71,n,67,70,28,50,54,63,
NC(=O)c1ccsc1NC(=O)c1ccc2c(c1)CCCC2,n,n,n,n,n,n,x,x,n,x,x,697 NFkB conf=n
O=C1c2cccc3cc([N+](=O)[O-])cc(c23)C(=O)N1CCN1CCCC1,n,n,98,90,75,86,n,98,57,96,53,
O=C(Nc1ccc2c(c1)CCC2)c1ccccc1,n,n,n,n,n,n,x,x,n,x,x,
O=[N+]([O-])c1nn(-c2ccc3c(c2)OCCO3)n(O)c1=Nc1ccccc1,n,72,80,91,x,71,82,n,89,95,53,
Cc1cc(C(=O)Cn2ncc(Cl)c(Cl)c2=O)c(C)n1CC(F)(F)F,n,82,n,98,n,n,n,n,x,67,n,
COc1cc(-c2noc(C)c2/C=C/c2ccc(N)cc2)cc(OC)c1OC,n,66,104,84,n,58,91,73,n,86,108,
COc1ccc(-n2ncc3c(N4CCC(C)CC4)ncnc32)cc1,n,n,n,n,n,n,x,x,n,x,x,697 NFkB conf=n
Cc1cc(C)c(S(=O)(=O)Nc2ccc3c4c(cccc24)CC3)c(C)c1,n,70,106,75,n,58,84,57,n,63,107,
CCCCC(=O)NC(c1ccccc1OC)c1ccc2cccnc2c1O (stereo not given),n,76,101,87,n,n,94,48,x,83,52,
COc1ccc(/C=C/c2nc3ccccc3c(=O)o2)cc1,n,71,102,88,71,n,n,n,x,84,63,
CCCC1=Nc2cc(C(=O)NCCCOC(C)C)ccc2Sc2ccccc21,n,62,n,50,n,n,n,n,x,66,71,
N=C(CC1CC(=O)NC(=O)C1)C1=C(O)CCCC1=O,n,n,n,n,n,n,x,x,x,x,x,
CCCC1=Nc2cc(C(=O)NCCCOCC)ccc2Sc2ccccc21,n,80,67,60,n,57,86,71,51,72,124,
COc1ccccc1N=Nc1ccc(O)c2ncccc12,n,75,n,68,n,n,n,n,x,n,92,
CCCC(=O)NC(c1ccccc1OC)c1ccc2cccnc2c1O (stereo not given),n,91,124,77,x,n,97,47,x,82,50,
CCCC(=O)NC(c1ccc(Cl)cc1Cl)c1ccc2cccnc2c1O (stereo not given),n,82,64,81,89,n,82,53,x,85,55,
Cc1ccc(/C=C2\SC(=S)N(CCCC(=O)NC3CCCC3)C2=O)cc1,85,65,98,63,n,n,n,n,x,n,x,697 NFkB conf=80
Oc1ccc(N=Nc2ccccc2C(F)(F)F)c2cccnc12,n,63,72,83,n,n,86,n,x,86,n,
COC(=O)c1ccccc1-c1c2ccc(=N)cc-2oc2cc(N)ccc12,n,x,x,n,n,n,x,x,x,x,x,697 NFkB conf=n
O=[N+]([O-])c1ccc(-c2cnc3ccccc3n2)cc1,n,n,n,n,n,n,x,x,x,x,x,
COc1ccc(CCn2c(=N)c(C(=O)NCC3CCCO3)cc3c(=O)n4ccccc4nc32)cc1 (stereo not given),n,n,n,n,n,n,x,x,x,x,x,
CCS(=O)(=O)c1ncc(Cl)c(C(=O)Nc2ccc(S(=O)(=O)N(C)c3ccccc3)cc2)n1,n,85,78,98,n,75,n,n,n,100,51,
SMILES,697 NFkB inh,KLF5 inh,aSyn UTR inh,Mdm2-MdmX inh,Gli-Sufu antag,Jurkat NFkB inh,KLF5 inh confirm,IEC-6 tox,Jurkat NFkB conf,Mdm2-MdmX conf,FLuc counter,others
NC(=O)c1c(NC(=O)c2cc3ccccc3o2)sc2c1CCC2,n,n,n,n,n,n,x,x,n,x,x,
CSc1ccc(CN2CCN(C(C)C)C(CCO)C2)cc1 (stereo not given),n,n,n,n,n,n,x,x,x,x,x,
COc1cc(/C=N/NC(=O)c2ccc(COc3cc(C)ccc3C(C)C)cc2)cc(OC)c1O,n,n,n,n,n,n,x,x,x,x,x,
CCOC(=O)N1CCC(NC(=O)c2ccc3c(c2)N=C(C)c2c(C)ccc(C)c2S3)CC1,n,71,n,68,n,65,87,61,56,64,89,
Clc1ccc(CN=C2Nc3ccccc3CS2)cc1,n,n,n,n,n,n,x,x,x,x,x,
CCOc1cccc(C(=O)Nc2ccc3ccccc3c2)c1,n,n,n,n,n,n,x,x,n,x,x,697 NFkB conf=n
O=C(/C=C/Nc1ccccc1)c1ccc(Cl)cc1Cl,n,n,n,n,n,n,x,x,n,x,x,697 NFkB conf=n
Cc1ccc2nc(-c3ccccc3N)[nH]c2c1,n,n,n,n,n,n,x,x,x,x,x,697 NFkB conf=n
O=C(Nc1cc([N+](=O)[O-])ccc1F)C1CC1,n,n,n,n,n,n,x,x,x,x,x,
